Source: ChEMBL document CHEMBL3988442, “University of Dundee, Small-Polar-MMV Screening Library” (2021)
In all, about 48,000 compounds went through this assay and about 13,000 (27%) showed an effect of 50% or more. Some of the results follow.

Each molecule was assayed on Wolbachia pipientis (assay: Anti-Wolbachia Cell-Based Screen). Conditions: 5 µM.
Format: functional
Design: scale not given: in the data most compounds retested in dose-response had high values

| SMILES | Percent Effect [%] |
| --- | --- |
| CC(NC(=O)C1(NC(=O)c2ccc3[nH]ncc3c2)CCCC1)C1CC1 (centres undefined) | -1.4 |
| Cc1ccc(-c2nnc(C(C)N3CCn4c(C)nnc4C3)o2)cc1 (centres undefined) | 7.305 |
| COCc1nc2ncc3c(=O)n(-c4ccc(C(C)=O)cc4)ccc3n2n1 | 38.7 |
| CCNC(=O)NC(=O)CN1CCOC(c2cccc(Br)c2)C1 (centres undefined) | -11.97 |
| Cc1cnn(CCNCc2nccn2CC(F)(F)F)c1 | -5.156 |
| CN1CCCC(CCC(=O)N2CCc3sc(C(=O)N(C)C)cc3C2)C1 (centres undefined) | -22.79 |
| COCCN1CCC2(CC1)CC(c1ccccc1)C(=O)N2C (centres undefined) | -11.58 |
| COc1ccc(C(O)CNc2c(C#N)c(=O)n(C)c(=O)n2C)cc1 (centres undefined) | -9.845 |
| O=C(c1cc(C2CCCCC2)no1)N1C[C@H]2C[C@H](O)C[C@H]2C1 | 95.88 |
| Cc1ccc(C(=O)Nc2ccc(N3CCC(O)CC3)c(C#N)c2)s1 | -23.53 |
| Cc1cc(NC(=O)NCCc2ccc(S(N)(=O)=O)cc2)n(C)n1 | -16.74 |
| NC(=O)C1CCN(Cc2cc3c(cc2Br)OCCO3)C1 (centres undefined) | 0.4913 |
| CN(CCCc1cc(-c2ccccc2)n[nH]1)C(=O)CCCn1cncn1 | 1.593 |
| C/C=C(\C)CN1C[C@@H](NC(=O)c2ccc(F)c(F)c2)C[C@H]1C(=O)NCC | -14.95 |
| CC(C)(C)C(=O)NCCNc1cc(N2CCCC2)ncn1 | -0.9567 |
| CN(C)[C@@H]1CO[C@H](CNC(=O)c2cccs2)[C@H]1O | 5.998 |
| Cc1cnn(CCC(=O)N2CCCN(c3ncccc3C#N)CC2)c1 | 7.127 |
| O=C(c1cccc(Cl)c1F)N1CCOC2(CNCCOC2)C1 (centres undefined) | -25.29 |
| O=c1[nH]nc2c(S(=O)(=O)N3CCCCCC3)cccn12 | 159 |
| CN(Cc1ccco1)Cc1ccccc1CNC(=O)c1cnccn1 | 7.808 |
| CCN(CC)c1ncc(Cl)c(C(=O)NC2CCC(O)CC2)n1 (centres undefined) | -11 |
| Cc1cc(NC(=O)CCN2CCCCC2Cn2cccn2)no1 (centres undefined) | 107.3 |

| SMILES | Percent Effect [%] |
| --- | --- |
| O=C(CCC1CCN(C(=O)c2cnco2)CC1)NCc1cccc(Cl)c1 | 11.71 |
| COc1nc(C)ccc1CNC(=O)NC(C)Cc1c(C)nn(C)c1C (centres undefined) | -7.556 |
| CC(C)N1CC(c2ncc(-c3ccc4c(c3)OCCO4)[nH]2)CC1=O (centres undefined) | 5.292 |
| Cc1noc(C)c1C(=O)N1CCCC(c2c(C)c(=O)nc3n2CCC3)C1 (centres undefined) | 87.08 |
| Cc1cnc(N2CCN(C)CC2)nc1-c1ccnn1C | -36.32 |
| CC(C)C(NCc1ccc(Cn2cncn2)cc1)c1ccccc1 (centres undefined) | 124.9 |
| COc1cccc(-c2cccc(N3CCC(N[C@@H]4CCOC4)CC3)c2)c1 | 68.86 |
| Cc1cccc(N2CCN(CC(=O)N3CCCC(N(C)C)CC3)CC2)c1 (centres undefined) | -50.72 |
| CN1CCc2nc(C3CCCN(S(=O)(=O)N4CCCC4)C3)ncc2C1 (centres undefined) | 92.03 |
| CCOCC(=O)Nc1ncn(Cc2cccc(Br)c2)n1 | 5.844 |
| CN1CCOC(CN(C(=O)CCCn2cccn2)c2nccs2)C1 (centres undefined) | 81.94 |
| O=C(O)C(F)(F)F.O=C([C@@H]1CC[C@@H]2[C@@H](CCN2Cc2cccs2)O1)N1CCCCO1 | -2.602 |
| COc1ccc(CN2CCNC(=O)CC2)cc1SC(F)(F)F | -6.808 |
| Cc1c(CN2CC[C@@H](N3CCC(O)CC3)[C@H](O)C2)[nH]c2ccc(F)cc12 | 105.6 |
| COCCCN(C)c1nc(-c2ccncc2)nc2c1CCN(C(C)=O)C2 | 7.228 |
| O=C(NCCN1CCc2ccccc2C1)c1scnc1Cl | 7.313 |
| CC(NC(=O)N(C)Cc1cnn(C)c1)c1nncn1C (centres undefined) | -30.3 |
| COCCN(C(=O)c1ccccn1)c1nc2c(s1)CCc1c-2cnn1C | 88.66 |
| CC1=N[C@@]2(CC[C@@H]3CN(S(=O)(=O)C4CC4)C[C@@H]32)C(=O)N1CC(C)C | 6.738 |
| NC(=O)NCC(=O)N1C[C@H]2CC[C@@H]1CN(Cc1ccccc1)C2 | -2.465 |
| CN1CCN([C@@H]2CCN(C3CCOCC3)[C@H]2Cc2cnn(C)c2)CC1.O=C(O)C(F)(F)F.O=C(O)C(F)(F)F.O=C(O)C(F)(F)F | -4.702 |
| CN(C)Cc1cnc2n1CCN(C(=O)Cc1cccc(F)c1)CC2.O=C(O)C(F)(F)F | -14.88 |

| SMILES | Percent Effect [%] |
| --- | --- |
| CC(=O)c1c(F)cccc1NC1CCN(S(=O)(=O)C2CC2)CC1 | 15.22 |
| COc1ccc(CN2CCCC(Nc3cccc(F)c3)C2)cc1O (centres undefined) | -4.671 |
| CC(C)N(CC(N)=O)Cc1cccc(C(F)(F)F)c1 | -6.914 |
| O=C(NCc1ccccc1)N1CCC(Oc2ncccc2Br)CC1 | -0.9975 |
| CC(C)N(C)Cc1ncn2c1CN(S(=O)(=O)c1cccs1)CCC2.O=C(O)C(F)(F)F | 2.779 |
| COCCN1CCN(C)C2(CCN(C(=O)c3ccnnc3)CC2)C1=O.O=C(O)C(F)(F)F | 1.549 |
| COc1cccc(N2CCC(N3CCOC(C(F)(F)F)C3)CC2)c1 (centres undefined) | 11 |
| CCn1cc(NC(=O)NCc2ccc(CO)c(F)c2)cn1 | 112.4 |
| Cc1ccc(C(N)=O)c(N2C[C@H]3OC(=O)N(C4CCCC4)[C@H]3C2)n1 | 112.7 |
| CS(=O)(=O)NCCNC(=O)C1(c2cccc(Cl)c2)CC1 | 8.855 |
| CCN1CCc2cc(-c3cncn3CCNC3CCS(=O)(=O)C3)ccc21.Cl (centres undefined) | 103 |
| CC1(C)CN=C(N2CCN(CC3CCCCO3)CC2)S1 (centres undefined) | 87.51 |
| C[C@@H]1CN(C2Cc3ccccc3C2)CC[C@@]1(O)C1CCOCC1 | 82.39 |
| COCC(=O)N1CCC2(CC1)CC(N1CCOCC1)c1ccc(C)cc12 (centres undefined) | 6.475 |
| Cc1cccc(CN2CCC3(CCCN(Cc4cnn(C)c4)C3)C2=O)n1 (centres undefined) | 94.18 |
| Cc1cnn(C2CCCN(C(=O)c3cc[nH]n3)C2)c1 (centres undefined) | -3.499 |
| Cc1noc([C@@H]2CC[C@@H]3[C@@H](CCN3S(=O)(=O)c3cccnc3)O2)n1.O=C(O)C(F)(F)F | 4.369 |
| CC1CCN(CC2(O)CCCN(Cc3cccc(F)c3F)C2=O)CC1 (centres undefined) | -9.136 |
| CCOc1cc(CNC(=O)c2cc(-c3ccccn3)no2)ccn1 | -5.804 |
| O=C(Nc1cc(-c2cccnc2)no1)C1CCCCC1 | -34.68 |
